We go through 40 molecules from ChEMBL document CHEMBL3988442, “University of Dundee, Small-Polar-MMV Screening Library” (2021).

SMILES strings stand for the structures.

The assay deals with AMP-activated protein kinase, AMPK (Homo sapiens) (UniProt P54646+O43741+P54619+Q9UGJ0+Q9Y478+Q13131+Q9UGI9). Put plainly: AMP-dependent Kinase enzyme assay. An in vitro enzyme assay that detects ADP turnover that is directly proportional to AMPK activity. This uses naive AMPK that is activated during the assay with MK-8722. In kind it is functional. Set-up: scale not given: direction of the effect not stated beside the values. The conditions noted are these: 30 µM.
With `CCCNc1ncc(CN2CCOC(Cc3cccc(F)c3)C2)cn1` (stereo not given), the Percent Effect was 6.84%. As for `CCN(C)S(=O)(=O)N[C@H]1CN(c2ccc(F)cn2)C[C@@H]1C(C)C`, the figure is -6.05%. As to `CC(C)c1nc(CN(C)Cc2ncccc2C(=O)O)cs1`, the Percent Effect turned out to be 4.59%. As for `OC(CNCc1nnc2ccccn12)c1ccc2c(c1)OCCCO2` (stereo not given), the figure is 9.77%; as for `c1ccc(CCN2CCCC2c2cccc(Nc3nccs3)n2)cc1` (stereo not given), 3.49%; as for `O=C(c1coc(-c2ccccc2)n1)N1CCCC1`, 5.08%.

In the case of `COC[C@]1(O)CCN(c2cc(OC)ncn2)CC1(C)C`, the Percent Effect worked out at 20.7%. Then `Cc1cccc(C(=O)N2CC(=O)N(c3ccccc3Cl)CC2C)n1` (stereo not given), with 20.1%. For the molecule `O=C(NC1CCCCC1)N1C[C@H]2CN(c3cnccn3)C[C@@]2(C(=O)O)C1`, the Percent Effect stood at 2.64%. For the molecule `CC(NC(=O)NC1CCN(Cc2ccncc2)CC1)c1ccccc1F` (stereo not given), the Percent Effect is -3.35%.

Consider `Oc1ccc(Br)c(CNc2cccc(-c3nnc[nH]3)c2)c1`, for which the Percent Effect came out at 23.8%.

`CC(C)(C)Oc1ccc(NCC(=O)NCc2ccco2)cc1`: the Percent Effect came out at 9.8%. Take `Cc1cnc(C(=O)N2CCN(c3ncc4c(n3)CCOC4)CC2)cn1`: the Percent Effect came out at 15.1%.

On to `c1ncc(-c2cn(CCSc3cnn[nH]3)nn2)cn1`, for which the Percent Effect was -3.28%. As for `FC(F)(F)Oc1cccc(CNCc2ccc(-n3cncn3)nc2)c1`, the figure is 12.8%; as for `O=C(NC1CCN(c2ccccc2OC(F)F)C1)c1cccnc1` (stereo not given), -0.669%.

As to `Cc1ccc(-n2ncc3c2CCCC3N)cc1C` (stereo not given), the Percent Effect was 16.9%. In the case of `Cc1cc(NC(=O)NCCC(=O)N2CCCc3ccccc32)no1`, the Percent Effect was -0.372%. Then `CSc1ccc(NC(=O)Cn2cc(N)cn2)cc1`, with -79.3%; and `CCn1cc(C(=O)NCCN2CCCc3ccccc32)c(C)n1`, with 7.97%; and `O=C(NCC1CCCO1)Nc1nnc(C(F)(F)F)s1` (stereo not given), with 3.01%. As for `Cc1nccn1CC1CCCN(C(=O)Cc2ccsc2)C1` (stereo not given), the figure is 0.964%; as for `CCC(C)(CC(=O)OC)NCc1cc(C)on1` (stereo not given), -1.46%; as for `O=C(Cn1ccc(=O)[nH]c1=O)NCc1cccnc1OCC(F)(F)F`, -4.52%.

`CN(C)C(C(=O)N1CCN(CCn2cccc2)CC1)c1cccc(F)c1` (stereo not given): the Percent Effect was -11.9%. Then `Cc1nc(C(C)C)sc1C(C)N(C)C(=O)c1ccc(=O)n(C)c1` (stereo not given), with 5.47%; and `COCCn1ccnc1C1CCN(C(=O)CSc2nnc(C)s2)CC1`, with 7.22%; and `C[C@H](N)C(=O)N1CCC(c2[nH]ncc2-c2ccccc2)CC1`, with -8.96%.

`N[C@H]1CN(C(=O)c2ccc3[nH]c(=O)c(=O)[nH]c3c2)C[C@@H]1c1ccccc1`: the Percent Effect turned out to be 3.24%.

Regarding `c1csc(CN2CCCN(c3ccc(Cn4ccnc4)cn3)CC2)c1`, the Percent Effect is -2.96%. As for `CC(C)Cc1cc(C(=O)N2CCC(Cc3cnn(C)c3)C2)cc(O)n1` (stereo not given), the Percent Effect is -2.83%.

Turning to `Cc1ccccc1N1CCN(C(=O)CCc2nncn2C)C(C)C1` (stereo not given), the Percent Effect was determined as 6.58%. As for `Cc1ccc(CNC(C)(C)c2noc(C(C)(C)C)n2)o1`, the figure is 0.8%; as for `Cc1cnc(N2CCN(C(C)C(N)=O)CC2)nc1` (stereo not given), -0.289%; as for `O=C(c1ccccc1F)N1CCCC1Cn1c(=O)oc2ccccc21` (stereo not given), 10.9%. With `COC(=O)c1ccc(OCCn2cnc(C#N)n2)cc1`, the Percent Effect is 0.636%.

`CN1CCN(c2cccc(NC(=O)NCc3csc(N(C)C)n3)c2)C1=O`: the Percent Effect is -16.7%. As for `c1nc(N2CCOCC2)sc1-c1cncn1CCCN1CCCCC1`, the figure is -0.295%. As for `Cn1ccnc1C(O)c1ccccc1N1CCN(CC2CCCC2)CC1` (stereo not given), the figure is 16.2%; as for `Cc1nc(COC(=O)c2cccnc2C)no1`, 3.04%.
